Screening data as filed in PubChem.
Sa growth 42C: S. aureus growth inhibition at 42 and 30 °C, primary screen, LtaS inhibitor project, RN4220, two temperatures; OD600, 20 h, 42 °C; stronger effect = lower value; relative growth, % (concentration not given with the values); 0.53% of 170,000 active;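 active means relative growth at most 50% at the other temperature and 20+ points below 30 °C, or under 10% at both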
Sa helicase inh: inhibitors of S. aureus replicative helicase, primary screen, biochemical, fluorescence unwinding readout; 0.05% of 120,000 active; inhibition, % (test concentration not listed); purified S. aureus helicase, fluorescence unwinding assay; replicative DNA helicase (DnaC/DnaB), Staphylococcus aureus; in the data active means inhibition above about 25%, passing the limit was not always enough;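 further: 0% = mean of negative control wells and 100% = mean of positive control wells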
* = called active by the depositor; x = no result given; ! = not confirmed by another sample. Only some compounds are listed: those with a hit (about 0.52% of all), similar ones and a draw of the others.

SMILES | Sa growth 42C | Sa helicase inh
FC(F)(F)c1cccc2c1[nH]c1nc3ccccc3nc12 | 105.9 | 1.0
C/C(=N\OC(=O)c1ccccc1)c1cc(-c2ccccc2)no1 | 100.9 | 3.0
COc1ccc(C(=O)CC(=O)c2ccccc2O)cc1 | 87.2 | 16.0
O/N=C/c1ccco1 | 110.2 | 12.0
O=C(c1cnn(C(=S)NCCN2CCOCC2)c1)c1ccccc1O | 92.1 | -4.0
O=C(NCCN1CCOCC1)Nc1c[nH]c2ccccc12 | 3.2* | 13.0
CCc1ccc(-n2c3nc(=O)[nH]c(=O)c-3cc3c(C)nn(-c4ccccc4)c32)cc1 | 103.4 | x
CN(C)CC1COc2ccccc2C1=O (configuration not stated) | -0.4* | x
CC(=O)Nc1ccc(S(=O)(=O)N2CCSC2)cc1 | x | -17.0
Cc1nc2c(-c3ccccc3)c(C)[nH]n2c(=O)c1Cc1ccc(Br)cc1 | 0.1* | x
NCc1cn(-c2ccccc2)nc1-c1ccccc1 | 86.4 | 2.0
COc1cccc(/C=C2\CC(C)C/C(=C\c3ccccc3OC)C2=O)c1 (configuration not stated) | 82.7 | 3.0
N#Cc1cnc(SCC(=O)Nc2ccccc2C(F)(F)F)nc1N | 89.8 | 1.0
Cc1nn(-c2ccccc2)c2[nH]cc(C(=O)Nc3ccccc3)c(=O)c12 | 8.8* | 5.0
O=C(CCNS(=O)(=O)c1ccc2c(c1)OCCO2)NC1CCN(Cc2ccccc2)CC1 | 105.2 | -19.0
c1ccc(-c2ccc3ccccc3n2)nc1 | 62.8 | -5.0
Oc1ccc(C(=S)N2CCOCC2)cc1 | 88.3 | -5.0
CCN(CC)CCCNC(=O)c1c2c(nc3ccccc13)C(=O)N(C1CCCCC1)C2 | 85.8 | x
Oc1ccccc1C(Nc1ccccn1)c1ccc2cccnc2c1O (configuration not stated) | 4.8* | 1.0
CN(C)CCC(=O)c1ccc2c(c1)OCO2 | 86.8 | 3.0
O=C(Cn1ncn2c(cc3sccc32)c1=O)NCc1ccccc1 | 82.2 | -2.0
CC(C)c1cc(C(=O)NCc2ccco2)no1 | 93.2 | 9.0
CCN1CCN(C(c2ccc(Cl)cc2)c2c(O)cc(C)n(CCOC)c2=O)CC1 (configuration not stated) | 75.3 | x
COc1cc(Cl)c(C)cc1NC(=O)Cn1ncc2c([nH]c3ccccc32)c1=O | 96.2 | x
Cc1ccc(S(=O)(=O)CCC(=O)c2ccc(O)cc2O)cc1 | -0.2* | -8.0
SMILES | Sa growth 42C | Sa helicase inh
O=C(/C=C/C(=O)c1ccc2ccccc2c1)c1ccccc1 | -0.4* | 3.0
CC(Oc1ccc(F)cc1)C(=O)Nc1nc(-c2ccc(F)cc2)ns1 (configuration not stated) | 2.3* | x
Cc1c2oc3c(C)ccc(C(=O)OC(C)C4NC(=O)C(C(C)C)N(C)C(=O)CN(C)C(=O)C5CCCN5C(=O)C(C(C)C)NC4=O)c3nc-2c(C(=O)OC(C)C2NC(=O)C(C(C)C)N(C)C(=O)CN(C)C(=O)C3CCCN3C(=O)C(C(C)C)NC2=O)c(N)c1=O (configuration not stated) | -0.6* | x
Cc1nccc(-c2cccc(N/N=C(\C#N)S(=O)(=O)c3ccccn3)c2)n1 | 94.6 | 0.0
COc1ccc(/C=C(\C#N)c2ccc(OC)cc2)cc1 | 133.3 | x
COc1cc2nc(CN(C)Cc3sccc3C)[nH]c(=O)c2cc1OC | 101.9 | 4.0
CCCCn1c(O)c(N=NC(=O)c2ccccc2)c2ccccc21 | 3.7* | 7.0
O=C(Nc1ccc(SC(F)F)cc1)c1cc(-c2cccs2)on1 | 105.7 | x
Cc1c(Sc2ccc(Cl)cc2)cnn1C(=O)NC(C)C | 99.3 | x
CCN(CC)CCNC(=O)CN1C(=O)c2cccnc2Oc2ccc(C)cc21 | 90.8 | x
O=C(O)CC1(CC(=O)N2CCN(c3ccccc3)CC2)CCCC1 | 80.4 | 4.0
CCN1C(=O)c2ccccc2Sc2ccc(NC(=O)Nc3ccccc3OC)cc21 | 111.2 | x
CC(C)=NNc1nc(Cl)c(C#N)c(Cl)c1Cl | 6.4* | x
O=C(c1ccc(Br)cc1)N1CCC(c2nc3ccccc3s2)CC1 | 98.5 | x
Cc1cc(C)c(NC(=O)Cn2c(=O)n(CC(=O)NCCc3ccccc3)c(=O)c3ccccc32)c(C)c1 | 108.7 | x
O=C(NCCCO)c1cc2sc3ccccc3c2s1 | 110.7 | -2.0
COc1cccc(C(c2cc3c(cc2O)OCO3)N2CCCC2)c1O (configuration not stated) | 1.2* | 1.0
NC[C@H]1O[C@H](O[C@H]2[C@H](O)[C@@H](O[C@H]3O[C@H](CO)[C@@H](O)[C@H](N)[C@H]3O)[C@H](N)C[C@@H]2N)[C@H](N)C[C@@H]1O | -0.6*! | x
COc1ccc(Br)cc1S(=O)(=O)n1ccnc1 | x | -8.0
CCOc1ccc(CNc2nc3ccccc3n2C)cc1OC | 96.8 | 0.0
Cc1ccc(-c2noc(CNC(C)C)n2)cc1 | 107.4 | 4.0
Cc1cccc(C(=O)Sc2cccccc2=O)c1 | -1.0* | 0.0
c1ccc(-c2ccc3c(c2)c2c4n3CCNC4CCC2)cc1 (configuration not stated) | 0.3* | 14.0
NC(=O)COc1cccc2cccnc12 | 106.8 | 4.0
Cc1ccc(Cc2c[nH]c(=S)s2)cc1 | 22.9* | 9.0
SMILES | Sa growth 42C | Sa helicase inh
O=c1cc(C(F)(F)F)[nH]c2c(Br)cccc12 | 3.1* | -18.0
Cc1c(C)c(C)c(C#CCO)c(C)c1C | 3.2* | -13.0
Cc1ccc(N2C(=O)c3ccccc3C2=O)cc1 | 100.5 | 4.0
CCC1(c2cccc(OC(=O)Nc3ccc(OC(F)(F)F)cc3)c2)CCCCN(C)C1=O (configuration not stated) | 4.2* | x
CCCCc1ccc(N2C(=O)C=CC2=O)cc1 | 36.0 | 17.0
CC(C)N1CCc2c(sc(NC(=O)C3=COCCO3)c2C(N)=O)C1 | 88.1 | 42.0*
Cc1cc(C(=O)O/N=C(\N)c2ccc(C(C)(C)C)cc2)no1 | 101.5 | 10.0
COc1ccc(/C=C(\C#N)c2ccc(C)cc2)cc1 | 43.5* | x
C[C@H]1COc2c(N3CCN(C)CC3)c(F)cc3c(=O)c(C(=O)O)cn1c23 | -0.5* | x
CC1=CC(=O)C=C(C)C1=NS(=O)(=O)c1ccccc1 | -0.4* | 18.0
COCC1=C(C(=O)OC(C)OC(=O)OC(C)C)N2C(=O)[C@@H](NC(=O)C(=NOC)c3csc(N)n3)[C@H]2SC1 (some centres not stated) | 16.3 | x
CC(C(=O)c1ccccc1)C1(O)C(=O)N(CCc2ccccc2)c2ccccc21 (configuration not stated) | 81.2 | 3.0
C=CCn1c(O)c(C2=c3cc(Br)ccc3=NC2=O)c2ccccc21 | 1.4* | 3.0
CO[C@@]1(NC(=O)C(C(=O)O)c2ccc(O)cc2)C(=O)N2C(C(=O)O)=C(CSc3nnnn3C)CO[C@@H]21 (some centres not stated) | 87.7 | x
CCCSC(=S)c1c(C)[nH]n(-c2ccccc2)c1=O | 0.2* | -7.0
CC[C@H]1OC(=O)[C@H](C)[C@@H](O[C@H]2C[C@@](C)(OC)[C@@H](O)[C@H](C)O2)[C@H](C)[C@@H](O[C@@H]2O[C@H](C)C[C@H](N(C)C)[C@H]2O)[C@](C)(O)C[C@@H](C)CN(C)[C@H](C)[C@@H](O)[C@]1(C)O | -0.9* | x
Cc1ccc(C(=O)OCc2nc3ccccc3s2)cc1 | x | 14.0
O=c1oc2cc(Cl)c(O)c(Cl)c2s1 | 59.7 | 30.0
CCOc1ccc(NC(=S)NC(c2ccccc2)c2ccccc2)cc1 | 101.0 | x
O=C(Nc1nnc(C2CC2)o1)c1ccc(S(=O)(=O)N2CCCCC2)cc1 | 11.8 | 5.0
CCCCc1cc(=O)oc2cc(C)cc(O)c12 | 27.2 | 2.0
COc1ccccc1C(CC(=O)N1CCCC1)c1ccc2c(c1)OCO2 (configuration not stated) | 92.3 | 1.0
O=c1oc2ccccc2c(O)c1C=Nc1ccccc1 | 94.5 | 9.0
O=C(Cc1c[nH]c2ccccc12)OCc1c(F)c(F)c(F)c(F)c1F | 108.0 | 0.0
CCN(CC)CCCNc1nc2cc(OC)c(OC)cc2c2nc(-c3cccnc3)nn12 | 93.5 | 43.0
COc1ccc(-c2cn3c(n2)CCC3)cc1 | 97.3 | -14.0
C[n+]1ccc(/C=C/c2ccccc2O)c2ccccc21 | 43.4 | 50.0*
